# In paper PMC11062922 (Nature Chemical Biology, 2023):
# Read-outs that look alike come from different tables or passages of the source.
# How the values were obtained:
# Design in all cases: species or system human, MV4-11 + K-562 + COLO205 + SK-N-BE2 + OVCAR-8
# GSK3A = conditions: compound concentrations:0.3nM, 1nM, 3nM, 10nM, 30nM, 100nM, 300nM, 1000nM,R2:0.98330827393916598,slope:1.45562792091779,EC50 Standard Error, by the legend:Standard error of the EC50 estimation as provided by the drc package.
# GSK3B = conditions: compound concentrations:0.3nM, 1nM, 3nM, 10nM, 30nM, 100nM, 300nM, 1000nM,R2:0.96555674920545798,slope:0.96794765422259599,EC50 Standard Error, by the legend:Standard error of the EC50 estimation as provided by the drc package.
# LATS1 = conditions: compound concentrations:0.3nM, 1nM, 3nM, 10nM, 30nM, 100nM, 300nM, 1000nM,R2:0.97889671835051595,slope:1.6751561590983699,EC50 Standard Error, by the legend:Standard error of the EC50 estimation as provided by the drc package.
# PKN1 = conditions: compound concentrations:0.3nM, 1nM, 3nM, 10nM, 30nM, 100nM, 300nM, 1000nM,R2:0.97867991540409105,slope:0.79419686113227705,EC50 Standard Error, by the legend:Standard error of the EC50 estimation as provided by the drc package.
# PRKX = conditions: compound concentrations:0.3nM, 1nM, 3nM, 10nM, 30nM, 100nM, 300nM, 1000nM,R2:0.94127289372754697,slope:1.4629649923763099,EC50 Standard Error, by the legend:Standard error of the EC50 estimation as provided by the drc package.
# BMPR1B = conditions: read-out: apparent Kd; compound concentrations:100 nM and 1000 nM (sheet 'Samples'); n = 1
# AGK = conditions: read-out: apparent Kd, compound concentrations: 100 nM and 1000 nM (sheet 'Samples'), n = 1
# CDK12 = conditions: read-out: apparent Kd, compound concentrations: 100 nM and 1000 nM (sheet 'Samples'), n = 1
# PDXK = conditions: read-out: apparent Kd, compound concentrations: 100 nM and 1000 nM (sheet 'Samples'), n = 1
# EPHA7 = conditions: read-out: apparent Kd; compound concentrations: 100 nM and 1000 nM (sheet 'Samples'), CATDS: 1.2240200797628401E-2; n = 1
# MST1R = conditions: read-out: apparent Kd, n = 1
# RIPK3 = conditions: read-out: apparent Kd, compound concentrations: 100 nM and 1000 nM (sheet 'Samples'), n = 1
# MAP2K6 = conditions: read-out: apparent Kd, n = 1
# TAOK3 = conditions: read-out: apparent Kd, n = 1
# SIK3 = conditions: read-out: apparent Kd, n = 1
# CAMK2B = conditions: read-out: apparent Kd, compound concentrations: 100 nM and 1000 nM (sheet 'Samples'), n = 1
# CAMK2G = conditions: read-out: apparent Kd; compound concentrations: 100 nM and 1000 nM (sheet 'Samples'), CATDS: 2.3496297830239501E-2; n = 1
# PRKCZ = conditions: read-out: apparent Kd, n = 1
# ERN2 = conditions: read-out: apparent Kd; compound concentrations:100 nM and 1000 nM (sheet 'Samples'); n = 1
# MET = conditions: read-out: apparent Kd; compound concentrations:100 nM and 1000 nM (sheet 'Samples'); n = 1
# [1] = compound concentrations:100 nM and 1000 nM (sheet 'Samples')
# 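For EC50 in this document: competition pulldown with Kinobeads ε in cell lysates, inhibitor preincubated 45 min at 4 °C, bound kinases quantified by LC–MS/MS against DMSO control.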
# 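For Kd in this document: competition pulldown with Kinobeads ε in cell lysates, inhibitor preincubated 45 min at 4 °C, bound kinases quantified by LC–MS/MS against DMSO control.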
compound,measurement,setting,value
CCn1c(-c2nonc2N)nc2c(C#CC(C)(C)O)nc(OCCNC)cc21.Cl [GSK949675A],EC50,GSK3A,167 nM
same,Kd,GSK3A; read-out: apparent Kd,104 nM
same,EC50,GSK3B,322 nM
same,Kd,GSK3B; read-out: apparent Kd,171 nM
same,EC50,LATS1,238 nM
same,Kd,LATS1; read-out: apparent Kd,238 nM
same,EC50,PKN1,4240 nM
same,Kd,PKN1; read-out: apparent Kd,4230 nM
same,EC50,PRKX,221 nM
same,Kd,PRKX; read-out: apparent Kd,221 nM
CNCc1ccc(-c2cc(-c3nc(-c4ccc(S(=O)(=O)C(C)C)cc4)cnc3N)on2)cc1 [VE-822],potency estimated from few doses,BMPR1B,868 nM
Cl.Cl.NC(CNC(=O)c1cc(Br)c(-c2ccnc3[nH]ccc23)s1)c1ccccc1.NC(CNC(=O)c1cc(Br)c(-c2ccnc3[nH]ccc23)s1)c1ccccc1 (centres unmarked) [GSK1322949A],potency estimated from few doses,AGK; CATDS: 3.3484364918531399E-2,953 nM
CCN(CC)Cc1ccc(Nc2nccc(-c3cnn4ncccc34)n2)cc1 [GW780056X],potency estimated from few doses,CDK12; CATDS: 2.2557982772038999E-2,899 nM
same,potency estimated from few doses,PDXK; CATDS: 2.0244692732670499E-2,1270 nM
CCn1c(-c2cccnc2O)nc2cnccc21 [SB-736715],potency estimated from few doses,EPHA7,2080 nM
same,potency estimated from few doses,"MST1R; compound concentrations: 100 nM and 1000 nM (sheet 'Samples'), CATDS: 1.2580908946689701E-2",1930 nM
same,potency estimated from few doses,RIPK3; CATDS: 1.26623913156397E-2,1900 nM
CCn1c(-c2nonc2N)nc2c(C#CC(C)(C)O)nc(O[C@@H](CN)c3ccccc3)cc21.O=C(O)C(F)(F)F [GSK1007102B],potency estimated from few doses,MAP2K6; [1],1690 nM
NC(=O)c1cc(-c2ccccc2)cc2c(C3CCNCC3)c[nH]c12 [GSK301362A],potency estimated from few doses,TAOK3; [1],1570 nM
O=C(O)C(F)(F)F.O=C(O)C(F)(F)F.O=c1[nH]ccc2nc(N[C@@H]3CCCNC3)nc(Nc3ccc(S(=O)(=O)N4CCOCC4)cc3)c12.O=c1[nH]ccc2nc(N[C@@H]3CCCNC3)nc(Nc3ccc(S(=O)(=O)N4CCOCC4)cc3)c12 [GSK2177277A],potency estimated from few doses,"MST1R; compound concentrations: 100 nM and 1000 nM (sheet 'Samples'), CATDS: 6.3226356559210701E-3",1690 nM
same,potency estimated from few doses,"SIK3; compound concentrations: 100 nM and 1000 nM (sheet 'Samples'), CATDS: 6.8651363479693096E-3",1090 nM
same,potency estimated from few doses,"TAOK3; compound concentrations: 100 nM and 1000 nM (sheet 'Samples'), CATDS: 6.2703295867196796E-3",1770 nM
COc1cc[nH]c1/C=C1\C(=O)Nc2ccc(F)c(C#CC3(O)CCNCC3)c21.Cl [RO0282986-001],potency estimated from few doses,CAMK2B; CATDS: 2.6528417916085501E-2,123 nM
same,potency estimated from few doses,CAMK2G,154 nM
same,potency estimated from few doses,"MAP2K6; compound concentrations: 100 nM and 1000 nM (sheet 'Samples'), CATDS: 9.6893915598830205E-3",1500 nM
CC(C)Nc1cc(-c2ccc3c(N)n[nH]c3c2)nc(N)n1 [GSK2221681A],potency estimated from few doses,PRKCZ; [1],1520 nM
Cc1ccccc1C1=C(c2cn(C)c3ccccc23)C(=O)NC1=O [RO0317612-000],potency estimated from few doses,CAMK2B; CATDS: 0.21692870054448801,479 nM
same,potency estimated from few doses,PDXK; CATDS: 0.20460809182567499,529 nM
Cn1cc(C2=C(c3c(S(C)=O)n(C)c4ccccc34)C(=O)NC2=O)c2ccccc21 (centres unmarked) [RO0317379-000],potency estimated from few doses,PDXK; CATDS: 0.122248811016512,1030 nM
O=C(Nc1n[nH]c2nc(-c3ccccc3O)ccc12)C1CC1 [SB-711880],potency estimated from few doses,MAP2K6; [1],1810 nM
Nc1nccc(-c2ccc3c(N)n[nH]c3c2)n1 [GSK1034945A],potency estimated from few doses,PRKCZ; [1],1830 nM
Cc1occc1-c1nc(N)c(OC[C@@H](N)Cc2c[nH]c3ccccc23)cc1-c1cc2c(C)n[nH]c2cn1 [GSK1660450B],potency estimated from few doses,SIK3; [1],154 nM
same,potency estimated from few doses,TAOK3; [1],76 nM
NS(=O)(=O)c1ccc(NC=C2C(=O)Nc3ccc4ncsc4c32)cc1 [GW589933X],potency estimated from few doses,CDK12; CATDS: 1.98005897918999E-2,1010 nM
Nc1nc(-c2ccc3c(N)n[nH]c3c2)cc(N2CCCC(NC(=O)c3ccccc3)C2)n1 (centres unmarked) [GSK2286775B],potency estimated from few doses,ERN2,1580 nM
same,potency estimated from few doses,MET,2250 nM
same,potency estimated from few doses,MST1R; [1],2250 nM
CCn1c(-c2nonc2N)nc2cncc(Br)c21 [SB-738004],potency estimated from few doses,PRKCZ; [1],544 nM
Cl.Cl.Cl.c1ccc(Oc2ccc(Nc3ccnc4cc(-c5ccc(CN6CCNCC6)o5)ccc34)cc2)nc1.c1ccc(Oc2ccc(Nc3ccnc4cc(-c5ccc(CN6CCNCC6)o5)ccc34)cc2)nc1 [GW567142A],potency estimated from few doses,AGK; CATDS: 1.95822774177494E-2,1230 nM
same,potency estimated from few doses,"PRKCZ; compound concentrations: 100 nM and 1000 nM (sheet 'Samples'), CATDS: 1.7514325716089001E-2",1820 nM
same,potency estimated from few doses,RIPK3; CATDS: 2.6794845522232699E-2,500 nM
